Records with an inconclusive call do not appear. Where a call stands in place of a potency, no number is given. The source made the active and inactive calls. Calls follow the shape of the dose curve; as a rule, active = well fitted curve in the direction sought with a large enough effect; inconclusive = small, poorly fitted or top-dose-only effect, or another doubt; inactive = no such curve, though single readings can be large; an effect the other way counts as inactive or inconclusive.
What was measured:
[1] = target: Aldehyde dehydrogenase, mitochondrial (Homo sapiens) (UniProt P05091); test: qHTS for Inhibitors of the Aldehyde Dehydrogenase Family (ALDH2) Primary screen (AID 2061308); details: ALDH2 enzyme inhibition qHTS, 1536-well; series mostly up to 56 µM; also: nearly all actives have a fitted effect of over 55% in size
[2] = target: Retinaldehyde dehydrogenase 3 (Homo sapiens) (UniProt P47895); test: qHTS for Inhibitors of the Aldehyde Dehydrogenase Family (ALDH1A3) Primary screen (AID 2061315); details: ALDH inhibition qHTS; series mostly up to 56 µM

SMILES	Potency [1]	Potency [2]
CC(Nc1nc(-c2ccccc2C(F)(F)F)nc2ccccc12)c1ccc(-c2ccccc2)cc1 (stereo not drawn)	inactive	inactive
COc1ccc(C2=Nn3c(nnc3-c3ccccc3Cl)SC2)cc1O[C@H]1CCOC1	inactive	inactive
Fc1cccc(-c2ccc(Nc3nc(-c4ccncc4)nc4ccccc34)cc2F)c1	inactive	inactive
CC(=O)c1ccc(N2CCN(S(=O)(=O)c3ccc4c(c3)CC(=O)N4)CC2)cc1	inactive	inactive
Cc1ccc(-n2c(=O)ccc(=O)n2CC(=O)NCCc2ccccc2)cc1	inactive	inactive
COc1ccc(C2Nc3cccc(OC)c3C(=O)N2Cc2ccco2)cc1COc1c(C)cc(NC(C)=O)cc1C (stereo not drawn)	inactive	inactive
Cc1cc(NS(=O)(=O)c2ccc(NC(=O)Cc3cccc4ccccc34)cc2)no1	inactive	inactive
Cc1c(P(=S)(c2ccccc2)c2ccccc2)c2ccccc2n1Cc1ccccc1	inactive	inactive
O=C(OCC#CCSc1nnc(-c2ccc3ccccc3c2)o1)c1ccccc1	inactive	inactive
Cc1nc(N2CCOCC2)c2nc(-c3ccccc3)n(CCN(C)C)c2n1	inactive	inactive
Cc1ccc(OCCn2c(CCNC(=O)c3cc(F)cc(F)c3)nc3ccccc32)cc1	inactive	inactive
Cc1ccc(-c2ccc(C(C)Nc3nc(-c4ccccc4C(C)C)ncc3C)cc2)cn1 (stereo not drawn)	inactive	inactive
O=C1CCCC2=C1C(c1[nH]ncc1Cl)N=C(c1nc3ccccc3o1)N2 (stereo not drawn)	inactive	inactive
O=C(CSc1ccccc1)Nc1nnc(COc2ccc(Cl)cc2)s1	inactive	inactive
